Records with an inconclusive call do not appear. Calls of active or inactive are those of the source. The call rests on the fitted dose curve; in most records, active means well fitted curve in the direction sought with a large enough effect; inconclusive means small, poorly fitted or top-dose-only effect, or another doubt; inactive means no such curve, though single readings can be large; an effect the other way counts as inactive or inconclusive.
Assays:
[1] = system: CRL-7250; test: Cytotoxic Profiling of Annotated Libraries Using Quantitative High-Throughput Screening (AID 1296008); conditions: Five cell lines viability, CellTiter-Glo ATP luminescence, 48-72 h; max response: hits give low values; further: nearly all actives have a fitted effect of over 60% in size; on max response: on the % scale 0 is the no-effect control and ±100 the full control effect
Procedure, shortened: (§1)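 Cytotoxicity was measured as CellTiter-Glo ATP luminescence, read after 10 min at room temperature. Compound treatment of the cells lasted 48 or 72 hr at 37 degrees Celsius in a qHTS format.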

[2] = system: HEK293; test: as above; conditions: Five cell lines viability, CellTiter-Glo ATP luminescence, 48-72 h; max response: hits give low values
Procedure, shortened: as §1

[3] = system: HaCat; test: as above; conditions: Five cell lines viability, CellTiter-Glo ATP luminescence, 48-72 h; max response: hits give low values
Procedure, shortened: as §1

[4] = system: KB-3-1; test: as above; conditions: Five cell lines viability, CellTiter-Glo ATP luminescence, 48-72 h; max response: hits give low values
Procedure, shortened: as §1

[5] = system: NIH3T3; test: as above; conditions: Five cell lines viability, CellTiter-Glo ATP luminescence, 48-72 h; max response: hits give low values
Procedure, shortened: as §1

[6] = system: HACAT; test: qHTS assay to identify novel small-molecules to repurpose for Merkel cell carcinoma treatment (AID 1296009); conditions: MCC and control cell lines, CellTiter-Glo viability, 72 h; at 44.8 µM (top of the series) unless noted; further: nearly all actives have a fitted effect of over 60% in size
Procedure, shortened: (§2)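 72 hr, 37 degree celsius; NPC 8-pt / MIPE 11-pt dose response; compound pinned in DMSO; CellTiter-Glo, 10 min RT, luminescence; normalized to no-cell and DMSO controls.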

[7] = system: HEK293T; test: as above; conditions: MCC and control cell lines, CellTiter-Glo viability, 72 h; series mostly up to 44.8 µM
Procedure, shortened: as §2

[8] = system: C33A; test: Primary qHTS to identify gynecologic anti-cancer compounds using libraries of approved drugs and bioactive compounds (AID 1345084); conditions: Gynecologic cancer cell panel viability, ATPlite luminescence, 48 h; series mostly up to 57.5 µM; further: on the % scale 0 is the no-effect control and ±100 the full control effect; nearly all actives have a fitted effect of over 55% in size
Procedure, shortened: (§3)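 48 h compound exposure at 37 C, 5% CO2; five-point qHTS. ATPlite luminescence readout of cell ATP.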

[9] = system: CAOV3; test: as above; conditions: Gynecologic cancer cell panel viability, ATPlite luminescence, 48 h; series mostly up to 57.5 µM
Procedure, shortened: as §3

[10] = system: CASKI; test: as above; conditions: Gynecologic cancer cell panel viability, ATPlite luminescence, 48 h; series mostly up to 57.5 µM
Procedure, shortened: as §3

[11] = system: Es-2; test: as above; conditions: Gynecologic cancer cell panel viability, ATPlite luminescence, 48 h; series mostly up to 57.5 µM
Procedure, shortened: as §3

[12] = system: HeLa; test: as above; conditions: Gynecologic cancer cell panel viability, ATPlite luminescence, 48 h; series mostly up to 57.5 µM
Procedure, shortened: as §3

CC(=O)OC[C@@]12[C@H](O)C[C@]3(C)C(=CCC4[C@@]5(C)CC[C@H](O[C@@H]6O[C@H](C(=O)O)[C@@H](O[C@@H]7O[C@H](CO)[C@@H](O)[C@H](O)[C@H]7O)[C@H](O)[C@H]6O[C@@H]6O[C@H](CO)[C@@H](O)[C@H](O)[C@H]6O)[C@](C)(CO)C5CC[C@]43C)[C@@H]1CC(C)(C)[C@@H](OC(C)=O)[C@@H]2O (stereo partly specified)
inactive: outcome [1] | outcome [2] | outcome [3] | max response [4] 6.14% | max response [5] 0.485% | outcome [6] inactive [at 9.27 µM] | outcome [7] inactive [at 9.27 µM] | activity change, negative = cytotoxicity [8] -7.61% [at 11.6 µM] | activity change, negative = cytotoxicity [9] 8.05% [at 11.6 µM] | activity change, negative = cytotoxicity [10] 5.42% [at 11.6 µM] | activity change, negative = cytotoxicity [11] 3.37% [at 11.6 µM] | activity change, negative = cytotoxicity [12] 2.68% [at 11.6 µM]

C/C=C(\C)C(=O)O[C@@H]1CC2[C@@H](CC=C3C[C@@H](O[C@H]4C[C@H](OC)[C@H](O[C@H]5C[C@H](OC)[C@H](O[C@H]6C[C@H](OC)[C@H](O[C@H]7C[C@@H](OC)[C@H](O[C@@H]8O[C@H](CO)[C@@H](O)[C@H](O)[C@H]8O)[C@@H](C)O7)[C@@H](C)O6)[C@@H](C)O5)[C@@H](C)O4)CC[C@@]32C)[C@@]2(O)CC[C@H](C(C)=O)[C@@]12C (stereo partly specified)
inactive: max response [1] 2.31% | outcome [2] | outcome [3] | max response [4] -8.02% | max response [5] 0.771% | outcome [6] inactive [at 9.27 µM] | outcome [7] inactive [at 9.27 µM] | activity change, negative = cytotoxicity [8] 1.71% [at 6.55 µM] | activity change, negative = cytotoxicity [9] -0.474% [at 6.55 µM] | activity change, negative = cytotoxicity [10] -0.911% [at 6.55 µM] | activity change, negative = cytotoxicity [11] -1.08% [at 6.55 µM] | activity change, negative = cytotoxicity [12] -14.4% [at 6.55 µM]

OC[C@H]1O[C@@H](Oc2cc(O)cc(/C=C/c3ccc(O)cc3)c2)[C@H](O)[C@@H](O)[C@@H]1O
inactive: outcome [1] | outcome [2] | outcome [3] | outcome [4] | outcome [5] | outcome [6] | Potency [7] | Potency [8] | Potency [9] | Potency [10]

COC(=O)C1=CO[C@@H](O[C@@H]2O[C@H](CO)[C@@H](O)[C@H](O)[C@H]2O)[C@@H]2[C@@H](C(=O)OC)[C@@H](O)C(O)[C@H]12 (stereo partly specified)
inactive: max response [1] -2.23% | outcome [2] | outcome [3] | max response [4] 0.336% | max response [5] 1.13% | outcome [6] inactive [at 17.4 µM] | Potency [7] | Potency [8] | Potency [9] | Potency [10] | Potency [11] | Potency [12]

COc1cc(C2Oc3c(OC)cc(/C=C/C(=O)OC[C@H]4O[C@@H](OC(C)(C)C(=O)O)[C@H](O)[C@@H](O)[C@@H]4O)cc3C2CO)ccc1O (stereo partly specified)
inactive: outcome [1] | outcome [2] | outcome [3] | max response [4] 0.492% | max response [5] 1.11% | outcome [6] inactive [at 17.4 µM] | Potency [7] | Potency [8] | Potency [9] | Potency [10] | Potency [11] | Potency [12]

C/C=C/C=C/C=C/C(=O)O[C@@H]1C=C(CO)C(O)(C(=O)O)[C@@]2(C)CCCC(C)(C)[C@H]12 (stereo partly specified)
inactive: max response [1] 2.37% | outcome [2] | outcome [3] | max response [4] 0.213% | max response [5] -2.73% | outcome [6] inactive [at 17.4 µM] | Potency [7] | Potency [8] | Potency [9] | Potency [10] | Potency [11] | Potency [12]

O=C(/C=C/c1ccc(O)cc1)OC[C@H]1O[C@@H](OC(=O)/C=C/c2ccccc2)[C@H](O)[C@@H](O)[C@@H]1O
inactive: outcome [1] | outcome [2] | outcome [3] | max response [4] -1.64% | outcome [5] | outcome [6] inactive [at 17.4 µM] | Potency [7] | Potency [8] | Potency [9] | Potency [10] | Potency [11] | Potency [12]

O=C(O[C@@H]1O[C@H](CO)[C@@H](O)[C@H](O)[C@H]1O)c1c(O)cc(O)cc1/C=C/c1ccccc1
inactive: max response [1] 2.06% | outcome [2] | outcome [3] | outcome [4] | max response [5] 3.61% | outcome [6] inactive [at 17.4 µM] | Potency [7] | Potency [8] | Potency [9] | Potency [10] | Potency [11] | Potency [12]

CC1(C)C(=O)N2c3ccccc3[C@]3(CC(n4cnc5ccccc5c4=O)C(=O)O3)[C@H]2N1O (stereo partly specified)
inactive: outcome [1] | outcome [2] | outcome [3] | outcome [4] | max response [5] 1.65% | outcome [6] inactive [at 17.4 µM] | Potency [7] | Potency [8] | Potency [9] | Potency [10] | Potency [11] | Potency [12]

CC(C)CNC(=O)/C=C/CCCCc1ccc2c(c1)OCO2
inactive: max response [1] -4.34% | outcome [2] | outcome [3] | max response [4] 4.53% | max response [5] -0.808% | outcome [6] | Potency [7] | Potency [8] | Potency [9] | Potency [10] | Potency [11] | Potency [12]

CC1CC(O)C2(C)C(C(=O)O)=CCCC2C1(C)CCc1ccoc1 (stereo unspecified)
inactive: max response [1] 0.739% | outcome [2] | outcome [3] | outcome [4] | max response [5] -2.92% | outcome [6] | Potency [7] | Potency [8] | Potency [9] | Potency [10] | Potency [11] | Potency [12]

CC1=CC(=O)CC(C)(C)C1(O)CCC(C)O (stereo unspecified)
inactive: outcome [1] | outcome [2] | outcome [3] | outcome [4] | max response [5] 2.02% | outcome [6] | Potency [7] | Potency [8] | Potency [9] | Potency [10] | Potency [11] | Potency [12]

COc1cccc(-n2nc(C(=O)O)cc2-c2ccc(C3CCCCC3)c(Cl)c2)c1
inactive: outcome [1] | outcome [2] | outcome [3] | outcome [4] | max response [5] 2.94% | outcome [6] | Potency [7] | Potency [8] | Potency [9] | Potency [10] | Potency [11] | Potency [12]

C/C=C/C1=CC2=CC(=O)C(C)(O)C(OC(=O)c3c(C)cc(O)cc3O)C2CO1 (stereo unspecified)
inactive: max response [1] 1.95% | outcome [2] | outcome [3] | max response [4] 2.68% | outcome [5] | outcome [6] | Potency [7] | Potency [8] | Potency [9] | Potency [10] | Potency [11] | Potency [12]

Reference: PubChem BioAssay (NCATS)
